# The supplement of paper PMC11732987, “Enantioselective OTUD7B fragment discovery through chemoproteomics screening and high-throughput optimisation” (Communications Chemistry, 2025)
# A number with no mark means an inactive call.
# How the values were obtained:
# Test in all cases: log2 ratio of Biotin-Ahx-Ub-VS probe labelling (fragment/DMSO); higher = less target engagement (more negative = stronger competition), active = hit call of the paper (q ≤ 0.05, log2 ratio ≤ -1)
# Details in all cases: compound concentration: 200 uM; treatment time: 3 h
# USP19 = biological target: T1, USP19 (UniProt O94966)
# T1 sequence (whole entry): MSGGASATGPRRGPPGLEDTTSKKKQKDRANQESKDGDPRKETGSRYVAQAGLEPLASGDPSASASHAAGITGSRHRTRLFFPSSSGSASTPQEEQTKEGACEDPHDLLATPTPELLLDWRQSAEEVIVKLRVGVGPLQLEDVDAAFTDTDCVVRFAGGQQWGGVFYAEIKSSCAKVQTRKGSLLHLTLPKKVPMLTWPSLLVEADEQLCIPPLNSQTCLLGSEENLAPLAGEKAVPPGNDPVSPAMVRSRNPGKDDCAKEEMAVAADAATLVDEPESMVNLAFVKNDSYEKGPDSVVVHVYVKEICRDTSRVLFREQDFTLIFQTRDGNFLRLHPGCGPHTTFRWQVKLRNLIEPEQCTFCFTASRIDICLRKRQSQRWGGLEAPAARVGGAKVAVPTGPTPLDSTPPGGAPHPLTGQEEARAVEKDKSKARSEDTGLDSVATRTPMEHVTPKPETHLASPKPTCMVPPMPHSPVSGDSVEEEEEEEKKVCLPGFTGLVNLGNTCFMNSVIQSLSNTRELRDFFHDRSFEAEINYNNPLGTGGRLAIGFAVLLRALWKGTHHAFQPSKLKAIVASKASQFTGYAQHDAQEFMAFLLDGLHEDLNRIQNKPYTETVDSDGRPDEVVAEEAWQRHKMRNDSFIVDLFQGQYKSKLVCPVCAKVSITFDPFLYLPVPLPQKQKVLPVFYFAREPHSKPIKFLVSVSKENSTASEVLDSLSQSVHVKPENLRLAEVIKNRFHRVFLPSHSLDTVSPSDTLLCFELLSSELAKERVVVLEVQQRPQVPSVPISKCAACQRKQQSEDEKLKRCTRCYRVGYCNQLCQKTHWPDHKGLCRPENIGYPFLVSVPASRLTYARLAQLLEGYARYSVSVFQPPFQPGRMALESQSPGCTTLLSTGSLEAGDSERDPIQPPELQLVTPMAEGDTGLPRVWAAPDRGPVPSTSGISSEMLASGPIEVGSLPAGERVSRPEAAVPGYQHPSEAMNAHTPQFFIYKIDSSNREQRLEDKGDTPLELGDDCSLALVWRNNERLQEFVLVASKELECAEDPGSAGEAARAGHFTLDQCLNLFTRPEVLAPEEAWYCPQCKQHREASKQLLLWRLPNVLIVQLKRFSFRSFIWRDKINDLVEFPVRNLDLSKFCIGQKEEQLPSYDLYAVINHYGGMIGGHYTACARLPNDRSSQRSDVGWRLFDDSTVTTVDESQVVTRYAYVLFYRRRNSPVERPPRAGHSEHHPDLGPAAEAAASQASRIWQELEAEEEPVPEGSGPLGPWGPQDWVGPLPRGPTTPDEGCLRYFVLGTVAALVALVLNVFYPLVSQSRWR
# Method in brief: (§1)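 HEK293T lysate, 495 µg per sample in Tris/CHAPS/IGEPAL buffer with protease inhibitors, was treated in triplicate with fragment at 200 µM or vehicle for 3 h and then with Biotin-Ahx-Ub-VS at 0.5 µM final for 1 h. Labelled DUBs were NeutrAvidin-enriched, digested with LysC and trypsin, and run by diaPASEF LC-MS/MS. Spectronaut label-free quantities were global-median-normalised, and values are average log2 fragment/vehicle ratios by unpaired t-test on proteins with ≥2 unique peptides.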
# USP22 = biological target: T2, USP22 (UniProt Q9UPT9)
# T2 sequence (whole entry): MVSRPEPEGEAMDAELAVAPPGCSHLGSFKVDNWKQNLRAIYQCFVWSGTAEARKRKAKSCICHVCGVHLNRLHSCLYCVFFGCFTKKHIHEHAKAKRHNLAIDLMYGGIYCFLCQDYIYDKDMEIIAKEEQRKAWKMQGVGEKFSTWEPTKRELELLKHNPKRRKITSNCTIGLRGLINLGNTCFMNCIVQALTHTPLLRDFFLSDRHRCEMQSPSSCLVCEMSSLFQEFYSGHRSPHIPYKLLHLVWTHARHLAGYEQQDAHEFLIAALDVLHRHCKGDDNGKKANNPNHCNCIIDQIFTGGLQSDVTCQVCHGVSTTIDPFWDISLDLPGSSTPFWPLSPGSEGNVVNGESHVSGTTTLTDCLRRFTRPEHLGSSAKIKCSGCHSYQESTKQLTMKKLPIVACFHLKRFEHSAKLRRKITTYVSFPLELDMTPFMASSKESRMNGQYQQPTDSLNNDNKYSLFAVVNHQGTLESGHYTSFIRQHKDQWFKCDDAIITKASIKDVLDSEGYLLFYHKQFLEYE
# Method in brief: as §1
# USP24 = USP24 (UniProt Q9UPU5)
# Method in brief: as §1
# USP25 = biological target: T3, USP25 (UniProt Q9UHP3)
# T3 sequence (whole entry): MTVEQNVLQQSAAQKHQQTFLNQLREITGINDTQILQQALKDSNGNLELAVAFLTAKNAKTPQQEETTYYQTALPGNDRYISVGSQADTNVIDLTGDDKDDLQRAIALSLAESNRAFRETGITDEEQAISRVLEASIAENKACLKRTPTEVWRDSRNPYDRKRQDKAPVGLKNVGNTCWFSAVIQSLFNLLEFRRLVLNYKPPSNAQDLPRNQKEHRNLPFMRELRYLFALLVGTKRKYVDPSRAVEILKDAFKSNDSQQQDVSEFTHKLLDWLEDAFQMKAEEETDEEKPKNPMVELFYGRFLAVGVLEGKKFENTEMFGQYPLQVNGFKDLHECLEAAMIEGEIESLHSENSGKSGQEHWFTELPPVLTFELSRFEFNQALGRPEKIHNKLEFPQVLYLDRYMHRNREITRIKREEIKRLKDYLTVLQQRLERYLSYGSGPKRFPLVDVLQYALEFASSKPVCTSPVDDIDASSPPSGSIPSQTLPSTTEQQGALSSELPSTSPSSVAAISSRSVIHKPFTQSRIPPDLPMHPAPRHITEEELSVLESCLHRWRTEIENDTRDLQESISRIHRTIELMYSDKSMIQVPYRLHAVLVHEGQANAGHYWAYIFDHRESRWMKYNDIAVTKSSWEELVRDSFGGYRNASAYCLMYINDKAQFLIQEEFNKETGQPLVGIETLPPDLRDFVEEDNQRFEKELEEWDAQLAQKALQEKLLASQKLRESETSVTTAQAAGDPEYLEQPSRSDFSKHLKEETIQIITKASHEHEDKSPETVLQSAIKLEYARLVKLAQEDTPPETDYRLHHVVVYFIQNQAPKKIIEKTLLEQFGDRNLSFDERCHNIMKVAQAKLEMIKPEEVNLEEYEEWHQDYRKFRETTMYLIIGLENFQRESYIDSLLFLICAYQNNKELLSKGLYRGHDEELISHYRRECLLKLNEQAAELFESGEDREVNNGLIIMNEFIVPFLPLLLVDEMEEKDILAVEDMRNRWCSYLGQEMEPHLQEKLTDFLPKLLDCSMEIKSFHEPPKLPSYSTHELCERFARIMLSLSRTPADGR
# Method in brief: as §1
# USP28 = biological target: T4, USP28 (UniProt Q96RU2)
# T4 sequence (whole entry): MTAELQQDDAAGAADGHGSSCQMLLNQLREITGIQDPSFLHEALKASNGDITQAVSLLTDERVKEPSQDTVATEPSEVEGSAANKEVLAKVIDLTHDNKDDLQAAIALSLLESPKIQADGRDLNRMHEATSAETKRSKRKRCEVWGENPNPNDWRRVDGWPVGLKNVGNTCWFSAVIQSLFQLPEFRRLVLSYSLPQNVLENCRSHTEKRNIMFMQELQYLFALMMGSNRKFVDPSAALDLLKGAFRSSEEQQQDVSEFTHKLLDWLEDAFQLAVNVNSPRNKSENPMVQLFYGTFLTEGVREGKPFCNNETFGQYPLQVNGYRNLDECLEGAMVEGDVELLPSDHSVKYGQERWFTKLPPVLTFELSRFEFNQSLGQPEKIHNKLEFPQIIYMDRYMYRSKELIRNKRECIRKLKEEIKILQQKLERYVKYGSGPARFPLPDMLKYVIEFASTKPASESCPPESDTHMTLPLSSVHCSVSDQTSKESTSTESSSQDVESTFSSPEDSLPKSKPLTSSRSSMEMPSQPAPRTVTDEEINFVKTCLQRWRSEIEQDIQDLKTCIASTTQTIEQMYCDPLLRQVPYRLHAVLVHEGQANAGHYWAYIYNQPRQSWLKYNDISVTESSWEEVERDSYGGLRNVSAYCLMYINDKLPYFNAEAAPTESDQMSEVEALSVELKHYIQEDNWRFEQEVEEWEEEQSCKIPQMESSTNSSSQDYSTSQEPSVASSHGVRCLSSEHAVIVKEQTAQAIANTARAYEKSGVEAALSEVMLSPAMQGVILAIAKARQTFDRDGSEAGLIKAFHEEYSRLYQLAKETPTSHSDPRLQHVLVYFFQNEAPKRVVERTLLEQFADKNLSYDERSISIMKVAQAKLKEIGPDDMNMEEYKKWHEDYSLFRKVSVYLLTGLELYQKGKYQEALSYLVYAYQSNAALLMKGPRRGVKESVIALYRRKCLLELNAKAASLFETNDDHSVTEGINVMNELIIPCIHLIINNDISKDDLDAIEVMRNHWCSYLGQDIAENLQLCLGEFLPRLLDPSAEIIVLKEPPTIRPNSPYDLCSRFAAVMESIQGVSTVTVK
# Method in brief: as §1
# USP24, sequence (Q9UPU5 whole entry): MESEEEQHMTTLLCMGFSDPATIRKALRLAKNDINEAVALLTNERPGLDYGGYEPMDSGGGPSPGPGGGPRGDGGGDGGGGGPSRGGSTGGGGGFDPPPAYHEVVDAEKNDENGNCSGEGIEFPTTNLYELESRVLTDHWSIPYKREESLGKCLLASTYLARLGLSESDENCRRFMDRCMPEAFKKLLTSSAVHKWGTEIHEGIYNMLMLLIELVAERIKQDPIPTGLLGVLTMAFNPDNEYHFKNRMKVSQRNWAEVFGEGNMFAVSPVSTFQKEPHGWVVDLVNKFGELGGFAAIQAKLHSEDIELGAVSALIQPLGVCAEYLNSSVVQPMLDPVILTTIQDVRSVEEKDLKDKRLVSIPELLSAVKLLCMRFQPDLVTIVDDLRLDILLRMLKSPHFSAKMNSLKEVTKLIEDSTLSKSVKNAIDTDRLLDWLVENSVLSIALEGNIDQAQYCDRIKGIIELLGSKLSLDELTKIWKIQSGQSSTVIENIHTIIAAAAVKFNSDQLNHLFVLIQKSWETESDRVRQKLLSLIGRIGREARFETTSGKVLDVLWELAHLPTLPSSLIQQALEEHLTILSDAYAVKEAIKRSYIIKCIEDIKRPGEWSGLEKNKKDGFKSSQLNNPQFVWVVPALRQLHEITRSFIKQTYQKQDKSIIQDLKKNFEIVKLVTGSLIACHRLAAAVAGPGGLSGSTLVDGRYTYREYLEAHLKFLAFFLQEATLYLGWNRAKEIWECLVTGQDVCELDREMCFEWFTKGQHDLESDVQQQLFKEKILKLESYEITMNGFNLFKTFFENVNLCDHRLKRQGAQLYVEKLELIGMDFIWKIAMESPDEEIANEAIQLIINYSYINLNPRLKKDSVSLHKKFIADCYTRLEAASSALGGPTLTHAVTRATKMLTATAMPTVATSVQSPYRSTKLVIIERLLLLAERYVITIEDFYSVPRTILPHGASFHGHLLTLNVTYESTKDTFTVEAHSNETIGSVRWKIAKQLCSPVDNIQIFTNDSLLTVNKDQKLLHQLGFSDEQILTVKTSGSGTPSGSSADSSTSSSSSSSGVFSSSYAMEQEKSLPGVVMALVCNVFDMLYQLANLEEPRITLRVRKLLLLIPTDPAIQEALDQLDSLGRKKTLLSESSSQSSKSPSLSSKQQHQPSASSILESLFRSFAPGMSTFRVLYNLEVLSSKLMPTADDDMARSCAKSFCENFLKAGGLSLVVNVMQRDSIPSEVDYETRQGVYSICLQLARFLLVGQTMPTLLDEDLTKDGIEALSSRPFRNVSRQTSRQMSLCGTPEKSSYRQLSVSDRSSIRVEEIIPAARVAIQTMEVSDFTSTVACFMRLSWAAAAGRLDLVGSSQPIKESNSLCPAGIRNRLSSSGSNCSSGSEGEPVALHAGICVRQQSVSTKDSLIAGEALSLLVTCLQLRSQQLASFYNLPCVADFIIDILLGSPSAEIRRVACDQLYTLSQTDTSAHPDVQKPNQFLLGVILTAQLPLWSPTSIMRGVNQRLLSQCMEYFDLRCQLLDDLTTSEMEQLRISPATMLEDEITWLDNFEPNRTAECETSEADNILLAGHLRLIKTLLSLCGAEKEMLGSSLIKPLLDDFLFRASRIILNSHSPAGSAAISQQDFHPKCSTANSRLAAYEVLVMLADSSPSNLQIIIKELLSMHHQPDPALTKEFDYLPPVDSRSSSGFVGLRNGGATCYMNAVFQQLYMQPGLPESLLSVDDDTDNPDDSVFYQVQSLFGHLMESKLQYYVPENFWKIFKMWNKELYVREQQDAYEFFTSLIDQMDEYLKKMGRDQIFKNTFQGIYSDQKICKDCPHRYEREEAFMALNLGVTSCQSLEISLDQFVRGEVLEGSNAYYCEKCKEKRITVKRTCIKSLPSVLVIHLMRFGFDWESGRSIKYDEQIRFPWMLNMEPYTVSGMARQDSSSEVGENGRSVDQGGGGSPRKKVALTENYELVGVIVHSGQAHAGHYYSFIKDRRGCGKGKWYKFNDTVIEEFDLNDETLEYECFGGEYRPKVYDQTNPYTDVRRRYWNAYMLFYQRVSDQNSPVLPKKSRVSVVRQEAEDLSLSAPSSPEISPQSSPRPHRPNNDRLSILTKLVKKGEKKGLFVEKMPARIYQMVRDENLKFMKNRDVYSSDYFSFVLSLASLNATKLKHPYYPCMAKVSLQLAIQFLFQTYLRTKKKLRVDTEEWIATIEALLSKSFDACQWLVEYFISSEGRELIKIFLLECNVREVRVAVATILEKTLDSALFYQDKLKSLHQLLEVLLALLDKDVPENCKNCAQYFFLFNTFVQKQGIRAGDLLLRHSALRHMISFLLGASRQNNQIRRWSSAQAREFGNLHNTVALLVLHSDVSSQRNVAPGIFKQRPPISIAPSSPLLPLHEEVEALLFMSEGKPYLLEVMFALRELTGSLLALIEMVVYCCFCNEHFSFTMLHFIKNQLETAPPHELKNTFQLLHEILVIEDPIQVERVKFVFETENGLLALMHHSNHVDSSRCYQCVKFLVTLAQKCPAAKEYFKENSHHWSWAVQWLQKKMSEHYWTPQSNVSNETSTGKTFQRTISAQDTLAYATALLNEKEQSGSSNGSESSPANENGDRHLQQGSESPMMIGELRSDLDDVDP
smiles,measurement,setting,value
CN1C(=O)c2ccc(NC(=O)CCl)cc2C1=O,log2 ratio of Biotin-Ahx-Ub-VS probe labelling,USP19,-0.358
same,log2 ratio of Biotin-Ahx-Ub-VS probe labelling,USP22,0.0519
same,log2 ratio of Biotin-Ahx-Ub-VS probe labelling,USP24,-0.467
same,log2 ratio of Biotin-Ahx-Ub-VS probe labelling,USP25,-1.54 (active)
same,log2 ratio of Biotin-Ahx-Ub-VS probe labelling,USP28,-1.5 (active)
